This passage reports inhibition results from ChEMBL document CHEMBL1961873, “Compounds: GSK PKIS; Assays: Nanosyn kinase panel” (2012).

As a reminder, the inhibition is the drop in the measured response relative to a control, in per cent.

“And” between values parts separate entries of the source, which are not always exact repeats. Equal entries are not always repeated.

In test [1] the target is Protein kinase C gamma type (Homo sapiens) (UniProt P05129). The conditions noted are these: at 1 µM.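 Note: each value is an averaged percent inhibition of the enzyme.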
Test [2] deals with T1, Protein kinase C iota type (Homo sapiens) (UniProt P41743).
T1 sequence (whole entry): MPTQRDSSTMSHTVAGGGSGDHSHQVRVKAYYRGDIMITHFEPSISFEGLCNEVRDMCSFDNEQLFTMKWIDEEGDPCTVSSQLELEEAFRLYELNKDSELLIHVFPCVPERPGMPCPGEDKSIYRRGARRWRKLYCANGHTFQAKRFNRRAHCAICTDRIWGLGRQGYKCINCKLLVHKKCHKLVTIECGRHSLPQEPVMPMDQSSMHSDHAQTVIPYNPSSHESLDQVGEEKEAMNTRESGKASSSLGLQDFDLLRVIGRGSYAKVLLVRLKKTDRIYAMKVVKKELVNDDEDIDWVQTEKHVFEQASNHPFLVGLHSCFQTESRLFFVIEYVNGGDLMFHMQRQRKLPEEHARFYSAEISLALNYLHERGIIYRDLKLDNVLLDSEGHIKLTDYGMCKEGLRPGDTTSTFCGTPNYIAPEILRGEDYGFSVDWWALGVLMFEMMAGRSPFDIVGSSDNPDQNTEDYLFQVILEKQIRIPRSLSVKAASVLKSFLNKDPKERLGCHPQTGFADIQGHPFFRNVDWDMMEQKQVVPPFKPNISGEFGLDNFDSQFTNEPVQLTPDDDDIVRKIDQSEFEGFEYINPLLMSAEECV
The conditions noted are these: at 0.1 µM.

Test [3] has as its target T1, Protein kinase C iota type (Homo sapiens). Conditions: at 1 µM.
In test [4] the target is Protein kinase C theta type (Homo sapiens) (UniProt Q04759). The conditions noted are these: at 0.1 µM.
Test [5] shares this target. The conditions noted are these: at 1 µM.
Test [6] concerns the target Protein kinase C beta type (Homo sapiens) (UniProt P05771). The conditions noted are these: at 0.1 µM.
Test [7] shares this target. The conditions noted are these: at 1 µM.
In test [8] the target is T2, Serine/threonine-protein kinase D1 (Homo sapiens) (UniProt Q15139).
T2 sequence (whole entry): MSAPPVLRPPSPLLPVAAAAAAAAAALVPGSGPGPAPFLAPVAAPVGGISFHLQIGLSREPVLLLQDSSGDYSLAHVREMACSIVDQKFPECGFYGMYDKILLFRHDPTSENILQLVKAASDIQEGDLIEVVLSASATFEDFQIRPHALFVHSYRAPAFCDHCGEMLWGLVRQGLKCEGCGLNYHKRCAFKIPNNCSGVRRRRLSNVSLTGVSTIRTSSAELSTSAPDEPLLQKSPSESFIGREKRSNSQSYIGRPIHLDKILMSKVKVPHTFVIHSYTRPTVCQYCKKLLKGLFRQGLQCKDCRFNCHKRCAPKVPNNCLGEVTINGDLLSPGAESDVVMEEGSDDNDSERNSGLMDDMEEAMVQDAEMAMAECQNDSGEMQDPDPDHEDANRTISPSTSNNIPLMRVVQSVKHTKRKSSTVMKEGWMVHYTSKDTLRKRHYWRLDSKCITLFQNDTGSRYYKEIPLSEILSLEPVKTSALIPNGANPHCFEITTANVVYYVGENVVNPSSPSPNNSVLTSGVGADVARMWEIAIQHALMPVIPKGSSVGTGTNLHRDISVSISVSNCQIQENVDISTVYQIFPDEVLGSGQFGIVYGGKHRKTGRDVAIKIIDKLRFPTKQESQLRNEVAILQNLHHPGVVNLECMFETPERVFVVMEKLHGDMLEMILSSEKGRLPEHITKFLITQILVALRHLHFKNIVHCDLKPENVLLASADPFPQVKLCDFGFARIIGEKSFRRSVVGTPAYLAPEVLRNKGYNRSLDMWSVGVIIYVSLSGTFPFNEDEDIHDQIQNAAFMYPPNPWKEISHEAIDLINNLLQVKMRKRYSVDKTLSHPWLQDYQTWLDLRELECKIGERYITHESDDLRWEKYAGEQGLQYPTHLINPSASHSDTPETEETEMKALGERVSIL
Conditions: at 0.1 µM.

Test [9] has as its target T2, Serine/threonine-protein kinase D1 (Homo sapiens). The conditions noted are these: at 1 µM.
Test [10] has as its target T3, Serine/threonine-protein kinase D2 (Homo sapiens) (UniProt Q9BZL6).
T3 sequence (whole entry): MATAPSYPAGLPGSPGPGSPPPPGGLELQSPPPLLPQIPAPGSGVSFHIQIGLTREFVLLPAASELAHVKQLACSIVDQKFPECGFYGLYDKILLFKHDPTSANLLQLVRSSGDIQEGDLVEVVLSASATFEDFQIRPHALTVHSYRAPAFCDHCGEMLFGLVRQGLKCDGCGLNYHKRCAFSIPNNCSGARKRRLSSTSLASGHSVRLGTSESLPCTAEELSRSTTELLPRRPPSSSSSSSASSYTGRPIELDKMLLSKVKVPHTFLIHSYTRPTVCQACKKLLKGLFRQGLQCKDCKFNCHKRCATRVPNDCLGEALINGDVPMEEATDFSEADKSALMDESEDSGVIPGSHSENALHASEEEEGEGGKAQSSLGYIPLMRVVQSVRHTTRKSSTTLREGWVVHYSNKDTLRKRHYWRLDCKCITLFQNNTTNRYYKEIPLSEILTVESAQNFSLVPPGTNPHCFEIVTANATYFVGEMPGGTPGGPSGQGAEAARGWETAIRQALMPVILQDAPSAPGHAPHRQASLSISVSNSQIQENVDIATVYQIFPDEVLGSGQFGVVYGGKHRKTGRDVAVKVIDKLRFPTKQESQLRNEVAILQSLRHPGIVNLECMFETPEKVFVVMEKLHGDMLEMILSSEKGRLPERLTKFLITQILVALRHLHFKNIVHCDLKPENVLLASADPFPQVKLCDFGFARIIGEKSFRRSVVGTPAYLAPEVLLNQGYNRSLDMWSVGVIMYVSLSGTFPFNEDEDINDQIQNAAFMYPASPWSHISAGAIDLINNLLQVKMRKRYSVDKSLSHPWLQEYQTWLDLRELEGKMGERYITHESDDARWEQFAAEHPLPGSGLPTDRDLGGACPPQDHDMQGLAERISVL
The conditions noted are these: at 0.1 µM.

Test [11] has as its target T3, Serine/threonine-protein kinase D2 (Homo sapiens). The conditions noted are these: at 1 µM.
Test [12] concerns the target T4, Serine/threonine-protein kinase D3 (Homo sapiens) (UniProt O94806).
T4 sequence (whole entry): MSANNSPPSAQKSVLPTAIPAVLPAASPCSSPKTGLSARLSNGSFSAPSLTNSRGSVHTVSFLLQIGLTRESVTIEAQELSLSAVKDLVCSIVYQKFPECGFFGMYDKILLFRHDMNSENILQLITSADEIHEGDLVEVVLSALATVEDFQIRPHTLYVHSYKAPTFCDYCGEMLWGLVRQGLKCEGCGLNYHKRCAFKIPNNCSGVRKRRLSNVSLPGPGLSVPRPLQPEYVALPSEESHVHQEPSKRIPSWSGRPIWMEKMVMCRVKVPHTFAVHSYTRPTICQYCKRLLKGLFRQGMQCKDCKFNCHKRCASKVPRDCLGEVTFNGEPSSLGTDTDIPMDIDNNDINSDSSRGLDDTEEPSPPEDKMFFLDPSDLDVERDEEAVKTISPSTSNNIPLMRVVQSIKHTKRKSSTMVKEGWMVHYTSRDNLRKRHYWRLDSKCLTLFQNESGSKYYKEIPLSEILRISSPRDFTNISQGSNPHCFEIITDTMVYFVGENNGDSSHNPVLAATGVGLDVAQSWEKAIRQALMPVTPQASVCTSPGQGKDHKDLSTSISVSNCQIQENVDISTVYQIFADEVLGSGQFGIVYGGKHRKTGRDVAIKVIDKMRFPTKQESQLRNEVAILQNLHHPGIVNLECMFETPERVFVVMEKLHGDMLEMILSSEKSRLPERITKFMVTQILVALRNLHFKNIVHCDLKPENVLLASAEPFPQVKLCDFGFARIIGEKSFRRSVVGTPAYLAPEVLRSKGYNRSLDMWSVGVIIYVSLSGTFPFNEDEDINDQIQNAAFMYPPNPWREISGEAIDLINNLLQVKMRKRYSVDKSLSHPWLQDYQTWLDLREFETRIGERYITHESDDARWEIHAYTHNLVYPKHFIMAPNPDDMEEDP
Conditions: at 0.1 µM.

For test [13], the target named is T4, Serine/threonine-protein kinase D3 (Homo sapiens). The conditions noted are these: at 1 µM.
Test [14] addresses T5, cGMP-dependent protein kinase 1 (Homo sapiens) (UniProt Q13976).
T5 sequence (whole entry): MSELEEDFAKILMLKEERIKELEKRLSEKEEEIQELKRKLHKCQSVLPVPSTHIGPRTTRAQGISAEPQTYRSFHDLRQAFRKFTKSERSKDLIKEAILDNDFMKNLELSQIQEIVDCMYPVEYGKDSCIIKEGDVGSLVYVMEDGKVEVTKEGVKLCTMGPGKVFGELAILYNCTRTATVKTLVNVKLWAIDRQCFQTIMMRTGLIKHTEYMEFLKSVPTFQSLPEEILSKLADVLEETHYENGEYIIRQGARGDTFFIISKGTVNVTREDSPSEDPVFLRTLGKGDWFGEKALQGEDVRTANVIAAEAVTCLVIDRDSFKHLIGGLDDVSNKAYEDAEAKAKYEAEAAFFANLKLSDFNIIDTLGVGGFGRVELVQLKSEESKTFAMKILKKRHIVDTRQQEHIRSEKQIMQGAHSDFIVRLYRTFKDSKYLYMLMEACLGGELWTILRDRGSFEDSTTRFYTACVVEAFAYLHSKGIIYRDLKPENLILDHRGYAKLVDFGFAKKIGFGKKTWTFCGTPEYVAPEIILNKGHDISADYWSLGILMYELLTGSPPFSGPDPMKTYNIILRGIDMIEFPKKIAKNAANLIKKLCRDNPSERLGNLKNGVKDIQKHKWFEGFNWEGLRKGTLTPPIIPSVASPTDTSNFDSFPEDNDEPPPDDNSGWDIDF
Conditions: at 0.1 µM.

The target in test [15] is T5, cGMP-dependent protein kinase 1 (Homo sapiens). Conditions: at 1 µM.
Test [16] deals with T6, cGMP-dependent protein kinase 2 (Homo sapiens) (UniProt Q13237).
T6 sequence (whole entry): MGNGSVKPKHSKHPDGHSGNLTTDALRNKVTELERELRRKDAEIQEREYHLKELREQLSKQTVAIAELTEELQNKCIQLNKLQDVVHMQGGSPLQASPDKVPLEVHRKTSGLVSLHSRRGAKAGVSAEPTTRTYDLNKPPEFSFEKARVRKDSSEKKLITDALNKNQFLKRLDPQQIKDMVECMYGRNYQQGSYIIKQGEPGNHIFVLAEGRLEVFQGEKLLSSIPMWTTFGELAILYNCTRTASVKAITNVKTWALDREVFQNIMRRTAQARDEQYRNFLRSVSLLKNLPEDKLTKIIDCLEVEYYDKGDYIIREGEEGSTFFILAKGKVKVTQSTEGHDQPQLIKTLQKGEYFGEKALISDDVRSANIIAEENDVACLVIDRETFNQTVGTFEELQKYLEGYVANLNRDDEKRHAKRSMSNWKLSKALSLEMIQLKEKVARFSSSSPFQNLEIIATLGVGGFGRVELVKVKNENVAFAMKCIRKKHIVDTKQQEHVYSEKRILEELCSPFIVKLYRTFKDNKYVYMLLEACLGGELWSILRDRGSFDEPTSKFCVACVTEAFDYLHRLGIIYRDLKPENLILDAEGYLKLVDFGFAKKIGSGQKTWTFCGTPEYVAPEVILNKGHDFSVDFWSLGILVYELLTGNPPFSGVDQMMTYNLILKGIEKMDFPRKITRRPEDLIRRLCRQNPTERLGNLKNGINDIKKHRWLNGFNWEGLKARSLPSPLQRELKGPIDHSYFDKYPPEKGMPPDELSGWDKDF
Conditions: at 0.1 µM.

Test [17] concerns the target T6, cGMP-dependent protein kinase 2 (Homo sapiens). Conditions: at 1 µM.
The target of test [18] is T7, cAMP-dependent protein kinase catalytic subunit PRKX (Homo sapiens) (UniProt P51817).
T7 sequence (whole entry): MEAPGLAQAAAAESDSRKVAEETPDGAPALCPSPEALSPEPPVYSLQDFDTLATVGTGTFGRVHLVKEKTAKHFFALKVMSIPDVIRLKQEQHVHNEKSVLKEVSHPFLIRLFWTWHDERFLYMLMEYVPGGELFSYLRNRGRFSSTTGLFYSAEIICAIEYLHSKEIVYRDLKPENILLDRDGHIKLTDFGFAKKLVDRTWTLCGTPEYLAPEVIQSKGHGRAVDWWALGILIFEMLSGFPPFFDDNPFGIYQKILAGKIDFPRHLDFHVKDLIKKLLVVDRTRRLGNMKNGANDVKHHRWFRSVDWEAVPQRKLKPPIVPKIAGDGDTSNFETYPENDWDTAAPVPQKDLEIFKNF
The conditions noted are these: at 0.1 µM.

Test [19] addresses T7, cAMP-dependent protein kinase catalytic subunit PRKX (Homo sapiens). Conditions: at 1 µM.
The target in test [20] is Rho-associated protein kinase 1 (Homo sapiens) (UniProt Q13464). Conditions: at 0.1 µM.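 Note: values are mean percent inhibition of ROCK1.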
Chain of Rho-associated protein kinase 1 (Homo sapiens) (Q13464 2-1354 limits assumed): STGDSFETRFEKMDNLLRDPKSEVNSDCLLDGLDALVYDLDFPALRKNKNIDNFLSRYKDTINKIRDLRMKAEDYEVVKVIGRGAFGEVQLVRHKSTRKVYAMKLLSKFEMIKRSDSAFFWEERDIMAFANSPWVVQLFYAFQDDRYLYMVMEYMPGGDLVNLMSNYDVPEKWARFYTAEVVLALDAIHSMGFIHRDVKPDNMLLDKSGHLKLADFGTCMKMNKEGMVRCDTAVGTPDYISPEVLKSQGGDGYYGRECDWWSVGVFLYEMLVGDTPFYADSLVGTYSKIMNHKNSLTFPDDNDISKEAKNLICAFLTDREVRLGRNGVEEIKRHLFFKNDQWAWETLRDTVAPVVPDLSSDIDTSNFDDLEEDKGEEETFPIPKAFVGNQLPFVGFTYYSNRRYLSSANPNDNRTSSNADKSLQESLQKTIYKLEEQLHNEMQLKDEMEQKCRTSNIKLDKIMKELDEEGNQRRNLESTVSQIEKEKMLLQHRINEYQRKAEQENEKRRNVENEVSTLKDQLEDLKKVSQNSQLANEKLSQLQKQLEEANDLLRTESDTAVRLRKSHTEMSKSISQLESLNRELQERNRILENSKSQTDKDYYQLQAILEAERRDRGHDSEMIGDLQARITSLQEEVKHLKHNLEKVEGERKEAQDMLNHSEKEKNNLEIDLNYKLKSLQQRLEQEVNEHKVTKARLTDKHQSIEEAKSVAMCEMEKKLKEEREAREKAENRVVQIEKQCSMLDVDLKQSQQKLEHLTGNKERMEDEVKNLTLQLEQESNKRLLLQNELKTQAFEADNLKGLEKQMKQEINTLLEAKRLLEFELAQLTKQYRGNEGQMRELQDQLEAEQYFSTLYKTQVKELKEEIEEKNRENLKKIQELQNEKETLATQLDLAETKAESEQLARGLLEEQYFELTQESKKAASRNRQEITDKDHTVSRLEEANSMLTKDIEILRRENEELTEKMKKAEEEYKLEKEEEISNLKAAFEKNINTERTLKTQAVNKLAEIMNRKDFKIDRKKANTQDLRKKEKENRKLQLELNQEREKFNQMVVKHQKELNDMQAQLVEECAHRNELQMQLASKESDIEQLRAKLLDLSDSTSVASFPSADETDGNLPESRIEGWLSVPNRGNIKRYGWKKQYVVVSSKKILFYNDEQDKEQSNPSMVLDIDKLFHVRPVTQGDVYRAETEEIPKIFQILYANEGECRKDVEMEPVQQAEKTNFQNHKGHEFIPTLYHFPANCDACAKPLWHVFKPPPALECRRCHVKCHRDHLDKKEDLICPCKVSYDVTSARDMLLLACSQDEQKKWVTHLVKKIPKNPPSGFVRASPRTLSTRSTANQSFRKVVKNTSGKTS

Chain of Protein kinase C theta type (Homo sapiens) (Q04759 whole entry, looked up): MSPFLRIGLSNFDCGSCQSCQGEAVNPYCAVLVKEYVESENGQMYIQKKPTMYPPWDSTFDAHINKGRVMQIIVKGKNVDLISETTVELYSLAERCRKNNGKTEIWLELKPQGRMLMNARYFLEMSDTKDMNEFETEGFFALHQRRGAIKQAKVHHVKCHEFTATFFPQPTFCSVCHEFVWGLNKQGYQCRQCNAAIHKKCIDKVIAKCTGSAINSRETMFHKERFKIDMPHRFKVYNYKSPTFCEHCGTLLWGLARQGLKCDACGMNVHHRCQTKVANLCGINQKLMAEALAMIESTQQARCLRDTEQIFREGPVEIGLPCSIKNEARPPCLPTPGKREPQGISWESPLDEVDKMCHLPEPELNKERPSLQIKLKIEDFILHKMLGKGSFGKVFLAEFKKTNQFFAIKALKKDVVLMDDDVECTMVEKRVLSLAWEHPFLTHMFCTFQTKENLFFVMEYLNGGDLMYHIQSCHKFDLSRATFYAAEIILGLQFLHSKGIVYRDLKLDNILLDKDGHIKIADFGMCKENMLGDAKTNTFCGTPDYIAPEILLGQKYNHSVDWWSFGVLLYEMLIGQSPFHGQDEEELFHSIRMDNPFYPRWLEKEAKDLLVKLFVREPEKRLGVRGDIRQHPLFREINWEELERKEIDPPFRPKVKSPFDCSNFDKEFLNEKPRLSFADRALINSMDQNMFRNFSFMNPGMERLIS
Chain of Protein kinase C beta type (Homo sapiens) (P05771 2-671 limits assumed): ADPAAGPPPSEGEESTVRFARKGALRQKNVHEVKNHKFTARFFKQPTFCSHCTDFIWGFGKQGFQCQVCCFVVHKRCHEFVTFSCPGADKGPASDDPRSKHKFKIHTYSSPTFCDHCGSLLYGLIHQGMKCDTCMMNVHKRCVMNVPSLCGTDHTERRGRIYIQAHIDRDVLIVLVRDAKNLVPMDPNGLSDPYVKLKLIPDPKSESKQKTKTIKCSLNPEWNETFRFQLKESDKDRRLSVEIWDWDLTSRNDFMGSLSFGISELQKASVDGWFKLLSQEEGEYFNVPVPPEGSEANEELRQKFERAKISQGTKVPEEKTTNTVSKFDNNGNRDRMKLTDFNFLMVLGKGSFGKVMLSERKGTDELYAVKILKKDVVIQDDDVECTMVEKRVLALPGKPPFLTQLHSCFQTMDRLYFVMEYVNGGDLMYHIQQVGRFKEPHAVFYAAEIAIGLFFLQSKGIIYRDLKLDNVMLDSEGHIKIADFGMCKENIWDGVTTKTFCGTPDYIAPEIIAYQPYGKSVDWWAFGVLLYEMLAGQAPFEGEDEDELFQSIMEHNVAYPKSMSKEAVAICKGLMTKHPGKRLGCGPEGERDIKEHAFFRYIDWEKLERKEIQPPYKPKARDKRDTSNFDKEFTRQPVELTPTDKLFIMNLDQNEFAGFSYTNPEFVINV

As for `Nc1nonc1-c1nc2cnccc2n1C1CC1`, the inhibition in test [1] is 16.4% and 14.8%; in [2], 1.95% and 3.2%; in test [3] it was 14.8% and 15.6%; in test [4] it was 8.24% and 7.85%; in test [5], 38.7% and 40.1%; in test [6] it was 7.25% and 6.7%. Also, the inhibition was 31.2% and 31.3% in test [7]; 4% and 0.29% in test [8]; 22.3% and 23.2% in [9]; 4% and 0.3% in [10]; 18.3% and 17.4% in [11]; 5.14% and 1.26% in [12]. For the same molecule, the inhibition in [13] is 21.9% and 19.9%; in test [14] it was 13.6% and 15.4%; in test [15] it was 50.7% and 56.1%; in test [16], 36.7% and 40.2%; in test [17], 65.8% and 69.3%; in [18], 3.44% and 4.71%. Besides, the inhibition in [19] is 23.7% and 26.4%; in [20], 43.6% and 46.2%.
